For 8 compounds, Potency, activity change, negative = inhibition and activity, negative = inhibition results are on record in PubChem BioAssay (NCATS).

Structures are written as SMILES. Unmarked numbers belong to inactive results. Inconclusive results are not listed. Activity calls are given as the source filed them. Unless noted, the call rests on the fitted dose curve; in most records, active means well fitted curve in either direction with a large enough effect (not every such curve was filed as active); inconclusive means small, poorly fitted or top-dose-only effect, or another doubt; inactive means flat fitted curve, though single readings scatter.

In assay [1] the target is Lysosomal acid glucosylceramidase (Homo sapiens) (UniProt P04062). The assay can be described thus: Glucocerebrosidase-p2 (AID 348; in the data active means potency below about 10 µM; further: potency means the concentration at half of the fitted maximal effect). The conditions noted are these: purified GBA, blue fluorogenic substrate, 40 min. In a few lines:
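Normal human glucocerebrosidase (0.2 nM) with blue fluorogenic substrate (80 uM final) in citrate/phosphate pH 5.9 with 10mM sodium taurocholate, 0.01% tween-20; 40 min RT, NaOH/glycine stop; fluorescence Ex 365/Em 440; AC50 from a titration from 0.6 nM upwards.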

Assay [2] can be described thus: AP1 Signaling Pathway (AID 357). Further: on the % scale 0 is the no-effect control and ±100 the full control effect. The note with it: ME-180 AP-1-bla reporter, EGF-induced, beta-lactamase ratio, 5 h; at 7.69 µM (top of the series) unless noted. The gist of the method: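 A ratiometric CCF4 readout (405 nm excitation; 460 and 530 nm emission) quantified AP-1-driven beta-lactamase in ME-180 cells after 5 h with compound and EC50 EGF; AC50 values were derived for activators and inhibitors.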

Assay [3] in a line: NFAT Signaling Pathway (AID 444).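 Further: carbachol stimulus at about its EC50 of 1 µM final; on the % scale 0 is the no-effect control and ±100 the full control effect.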 The note with it: Jurkat NFAT-bla M1, carbachol, beta-lactamase ratio, 5 h; at 7.69 µM (top of the series) unless noted. The gist of the method:
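Jurkat cells carrying an NFAT-driven β-lactamase reporter and co-transfected muscarinic M1 receptor were treated with compound plus carbachol (1 uM final, an EC50 level) for 5 h at 37 °C. CCF4 loading followed for 1 h at RT; 460/530 nm ratio gave %activity.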

Assay [4] in a line: Stat Signaling Pathway (AID 446).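 Further: ME-180 cervical cancer cells given 40 pM IL-6 alongside compound; SIE-controlled beta-lactamase reporter measured as 460/530 nm FRET emission ratio; on the % scale 0 is the no-effect control and ±100 the full control effect.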 The conditions noted are these: ME-180 (cervical carcinoma) SIE beta-lactamase reporter, IL-6 stimulated, 5 h; at 7.69 µM (top of the series) unless noted. The gist of the method:
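Normalization used AC90 stimulation (300 pM IL-6) and AC90 inhibition (125 nM pan-JAK inhibitor at 40 pM IL-6). The underlying signal is SIE-driven beta-lactamase in ME-180 cells after 5 h IL-6 exposure with compound.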

The target of assay [5] is Glucocorticoid receptor (Homo sapiens) (UniProt P04150). The experiment in a line: GR-GFP Redistribution (AID 450;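 active means compounds whose dose series gives a full or clear partial fitted curve of increased nuclear translocation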; further: potency means the concentration at half of the fitted maximal effect). The note with it: U2OS GR-GFP nuclear translocation, laser cytometry, 2 h.
Sequence of Glucocorticoid receptor (Homo sapiens) (P04150 whole entry, looked up, the tested form may be a part): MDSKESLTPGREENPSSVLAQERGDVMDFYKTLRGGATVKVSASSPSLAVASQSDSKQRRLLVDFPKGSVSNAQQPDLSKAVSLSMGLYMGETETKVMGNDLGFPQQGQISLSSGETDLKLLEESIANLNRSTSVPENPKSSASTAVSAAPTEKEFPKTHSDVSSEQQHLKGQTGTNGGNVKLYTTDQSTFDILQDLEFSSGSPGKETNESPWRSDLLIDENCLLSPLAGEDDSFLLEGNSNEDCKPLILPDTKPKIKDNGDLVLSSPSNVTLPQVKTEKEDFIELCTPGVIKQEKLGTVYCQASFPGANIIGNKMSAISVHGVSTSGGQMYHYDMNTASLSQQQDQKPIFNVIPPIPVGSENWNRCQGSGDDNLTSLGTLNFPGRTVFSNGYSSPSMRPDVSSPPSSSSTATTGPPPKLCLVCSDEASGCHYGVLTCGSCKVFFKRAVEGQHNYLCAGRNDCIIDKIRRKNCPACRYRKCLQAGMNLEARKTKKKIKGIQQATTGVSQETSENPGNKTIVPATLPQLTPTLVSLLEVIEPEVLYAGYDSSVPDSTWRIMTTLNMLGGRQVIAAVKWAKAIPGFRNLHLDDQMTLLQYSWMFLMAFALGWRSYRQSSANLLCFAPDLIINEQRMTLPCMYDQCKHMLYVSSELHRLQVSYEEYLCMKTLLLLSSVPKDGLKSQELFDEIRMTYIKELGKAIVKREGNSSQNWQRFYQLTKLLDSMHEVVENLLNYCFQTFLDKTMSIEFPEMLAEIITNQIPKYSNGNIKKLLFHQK
Assay [6] has the same target. The experiment in a line: GR-EFC Redistribution (AID 451; calls by dose curve; further: potency means the concentration at half of the fitted maximal effect). The conditions noted are these: CHO-K1 GR-EFC translocation, beta-gal luminescence, 2 h. In a few lines: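 CHO-K1 cells stably expressing nuclear-localized β-gal enzyme acceptor and GR fused C-terminally to the enzyme donor fragment; ligand-driven nuclear translocation restores β-gal by complementation. Compounds titrated up to 46 uM final, 2 h at 37 °C; luminescence read.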

The target in assay [7] is Mitogen-activated protein kinase 10 (Mus musculus) (UniProt Q61831). The experiment in a line: JNK3 AlphaScreen Assay (AID 530).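 Further: kinase came from lysate of stimulated human HepG2 cells; signal reports phosphorylation of biotinylated GST-cJun 1-79 at Ser73 with 10 µM ATP; on the % scale 0 is the no-effect control and ±100 the full control effect.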 The conditions noted are these: JNK3 lysate, c-Jun phosphorylation; series mostly up to 11.4 µM. In a few lines:
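Biotinylated GST-cJun(1-79) served as substrate for JNK3 in HepG2 lysates stimulated with IL-1beta and TNF-alpha. ATP was 10 uM final, pH 7.6. Ser73 phosphorylation was quantified by AlphaScreen (680 nm excitation).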

Assay [8] deals with 3',5'-cyclic-AMP phosphodiesterase 4B (Homo sapiens) (UniProt Q07343). The assay can be described thus: qHTS Assay for Inhibitors of PDE-IV (AID 607; active means well fitted activation curve with a large enough effect in the main read-out, with a control signal flat, not every such curve was filed as active; further: % of control where 0% means no effect). The note with it: HEK293 ACTOne CNG channel cells, membrane potential fluorescence; series mostly up to 22.9 µM. In a few lines: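 HEK293 ACTOne cells with CNG channel (1000/well), endogenous PDE4; membrane potential dye, compounds up to 22.9 uM final. Fluorescence Ex 535/Em 590; RO 20-1724 (100 uM final) as reference.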
Sequence of 3',5'-cyclic-AMP phosphodiesterase 4B (Homo sapiens) (Q07343 whole entry, looked up): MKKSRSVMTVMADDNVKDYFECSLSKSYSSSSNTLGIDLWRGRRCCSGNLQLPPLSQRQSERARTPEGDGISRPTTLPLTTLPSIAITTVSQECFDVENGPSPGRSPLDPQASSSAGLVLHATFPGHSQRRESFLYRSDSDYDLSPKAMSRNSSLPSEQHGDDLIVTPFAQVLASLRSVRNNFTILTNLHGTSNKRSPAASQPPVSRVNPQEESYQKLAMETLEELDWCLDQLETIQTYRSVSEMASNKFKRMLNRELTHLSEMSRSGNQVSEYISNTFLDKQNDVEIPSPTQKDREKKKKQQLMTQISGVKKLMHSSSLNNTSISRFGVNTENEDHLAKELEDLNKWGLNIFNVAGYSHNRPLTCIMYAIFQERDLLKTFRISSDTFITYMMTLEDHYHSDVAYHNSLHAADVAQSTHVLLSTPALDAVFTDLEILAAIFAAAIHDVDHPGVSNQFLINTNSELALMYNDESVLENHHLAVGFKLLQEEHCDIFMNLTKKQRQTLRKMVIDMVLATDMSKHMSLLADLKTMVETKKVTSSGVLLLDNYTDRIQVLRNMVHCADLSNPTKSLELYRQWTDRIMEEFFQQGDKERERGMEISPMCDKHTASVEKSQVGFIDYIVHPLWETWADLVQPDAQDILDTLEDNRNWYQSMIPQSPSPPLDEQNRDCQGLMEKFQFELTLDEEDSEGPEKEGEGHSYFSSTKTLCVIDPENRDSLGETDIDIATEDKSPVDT
Background: qHTS replaces the single test concentration by a dilution series.

For assay [9], the target named is Cytochrome P450 1A2 (Homo sapiens) (UniProt P05177). The assay can be described thus: p450-cyp1a2 (AID 410; calls by dose curve; further: potency means the concentration at half of the fitted maximal effect). The conditions noted are these: recombinant CYP1A2, luciferin-ME demethylation, luminescence; series mostly up to 11.4 µM. In a few lines: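 20nM CYP1A2, 100uM Luciferin-ME (=Km), 100mM KPO4; cpd 10 min RT; +NADPH regen, 60 min RT; stop/detect 20 min; luminescence. Normalized to furafylline 57 uM = full inhibition.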
Sequence of Cytochrome P450 1A2 (Homo sapiens) (P05177 whole entry, looked up): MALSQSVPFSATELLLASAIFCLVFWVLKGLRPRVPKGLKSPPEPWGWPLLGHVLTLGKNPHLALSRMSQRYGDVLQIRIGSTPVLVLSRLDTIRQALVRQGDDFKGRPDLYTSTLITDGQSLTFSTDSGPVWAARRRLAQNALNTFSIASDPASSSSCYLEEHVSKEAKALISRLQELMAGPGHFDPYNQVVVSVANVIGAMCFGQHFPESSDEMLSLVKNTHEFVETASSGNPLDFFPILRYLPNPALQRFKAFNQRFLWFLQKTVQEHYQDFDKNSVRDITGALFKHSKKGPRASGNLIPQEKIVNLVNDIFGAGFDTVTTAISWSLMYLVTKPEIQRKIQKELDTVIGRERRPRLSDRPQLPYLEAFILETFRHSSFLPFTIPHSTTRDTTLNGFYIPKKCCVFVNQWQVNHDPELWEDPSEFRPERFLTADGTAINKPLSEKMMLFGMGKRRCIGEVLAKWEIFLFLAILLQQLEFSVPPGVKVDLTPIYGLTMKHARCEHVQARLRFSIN

Assay [10] addresses Cytochrome P450 3A4 (Homo sapiens) (UniProt P08684). The assay can be described thus: qHTS Assay for Activators of Cytochrome P450 3A4 (AID 885; active means well fitted curve in the direction sought with a large enough effect; an effect the other way counts as inactive or inconclusive; further: nearly all actives have a fitted effect of over 65% in size). The conditions noted are these: recombinant CYP3A4, Luciferin-PPXE luminescence, 60 min; series mostly up to 11.4 µM. The gist of the method:
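Human CYP3A4 dealkylates Luciferin-PPXE to luciferin, which luciferase detection converts to light. Substrate was at its KM (25uM), buffer 200mM KPO4, reaction 60 min at RT.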

The target of assay [11] is Cytochrome P450 2D6 (Homo sapiens) (UniProt P10635). The assay can be described thus: qHTS Assay for Inhibitors and Substrates of Cytochrome P450 2D6 (AID 891; active means well fitted curve in the direction sought with a large enough effect; an effect the other way counts as inactive or inconclusive; further: potency means the concentration at half of the fitted maximal effect; nearly all actives have a fitted effect of over 60% in size). The note with it: recombinant CYP2D6, luciferin-ME EGE luminescence; series mostly up to 11.4 µM. The gist of the method:
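Luminescent read-out of luciferin formed by 5 nM human CYP2D6 demethylating 30 uM Luciferin-ME EGE (Km level) over 60 min at room temperature after NADPH regeneration addition. Data normalized to full inhibition by 1.43 uM quinidine.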

Sequence of Lysosomal acid glucosylceramidase (Homo sapiens) (P04062 whole entry, looked up): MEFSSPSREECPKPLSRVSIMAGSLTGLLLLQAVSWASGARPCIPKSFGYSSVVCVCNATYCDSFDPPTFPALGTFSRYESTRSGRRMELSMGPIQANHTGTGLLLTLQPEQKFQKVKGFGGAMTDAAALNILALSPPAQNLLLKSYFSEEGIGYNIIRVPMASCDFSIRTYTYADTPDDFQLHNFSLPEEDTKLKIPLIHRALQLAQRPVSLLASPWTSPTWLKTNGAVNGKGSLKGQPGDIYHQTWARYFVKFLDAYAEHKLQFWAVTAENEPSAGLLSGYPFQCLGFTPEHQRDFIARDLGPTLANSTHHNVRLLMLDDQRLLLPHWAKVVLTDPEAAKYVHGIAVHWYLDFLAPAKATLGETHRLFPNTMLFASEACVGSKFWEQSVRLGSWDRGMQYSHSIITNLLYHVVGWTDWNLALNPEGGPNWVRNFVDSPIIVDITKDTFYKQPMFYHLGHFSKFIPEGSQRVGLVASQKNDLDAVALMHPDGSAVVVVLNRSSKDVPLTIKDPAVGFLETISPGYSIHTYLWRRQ
Sequence of Cytochrome P450 3A4 (Homo sapiens) (P08684 whole entry, looked up): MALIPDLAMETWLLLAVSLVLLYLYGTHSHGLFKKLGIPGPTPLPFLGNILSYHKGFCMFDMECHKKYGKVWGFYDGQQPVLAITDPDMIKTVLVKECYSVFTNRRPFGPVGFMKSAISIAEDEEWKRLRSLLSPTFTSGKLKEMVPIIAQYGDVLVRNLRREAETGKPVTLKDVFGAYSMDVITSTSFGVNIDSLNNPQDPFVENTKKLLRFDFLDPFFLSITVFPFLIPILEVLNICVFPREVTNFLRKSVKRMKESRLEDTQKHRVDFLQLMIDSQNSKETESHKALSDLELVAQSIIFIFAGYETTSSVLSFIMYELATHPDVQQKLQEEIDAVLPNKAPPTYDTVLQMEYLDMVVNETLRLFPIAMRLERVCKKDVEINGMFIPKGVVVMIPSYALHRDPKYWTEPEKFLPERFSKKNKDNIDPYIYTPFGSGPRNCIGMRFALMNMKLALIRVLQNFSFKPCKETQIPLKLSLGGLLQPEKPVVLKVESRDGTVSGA
Sequence of Cytochrome P450 2D6 (Homo sapiens) (P10635 whole entry, looked up): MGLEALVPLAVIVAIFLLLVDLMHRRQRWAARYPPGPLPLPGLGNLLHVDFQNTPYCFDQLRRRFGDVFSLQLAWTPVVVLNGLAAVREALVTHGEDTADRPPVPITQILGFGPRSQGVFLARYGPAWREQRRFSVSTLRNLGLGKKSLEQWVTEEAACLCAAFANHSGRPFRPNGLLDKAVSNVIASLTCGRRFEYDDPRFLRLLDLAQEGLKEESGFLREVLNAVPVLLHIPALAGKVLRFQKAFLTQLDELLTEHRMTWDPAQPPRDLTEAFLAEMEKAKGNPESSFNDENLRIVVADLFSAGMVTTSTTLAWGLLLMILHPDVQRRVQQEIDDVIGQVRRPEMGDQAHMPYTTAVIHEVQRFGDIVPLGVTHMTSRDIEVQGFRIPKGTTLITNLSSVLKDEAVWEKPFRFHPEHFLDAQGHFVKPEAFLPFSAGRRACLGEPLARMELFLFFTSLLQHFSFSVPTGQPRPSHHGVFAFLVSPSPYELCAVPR

`OC(Cc1cccnc1)(c1ccccc1)c1ccccc1`: the results for the Potency in assay [1], in [5] and in assay [6] were over 11.4 µM, over 46 µM and over 9.22 µM, respectively. Moreover, the activity change, negative = inhibition in assay [2] is 5.37%; in assay [3], -25.6%. Further, in assay [4], the activity, negative = inhibition was -5.74%. Besides, the Potency result in assay [7] and in assay [8] was “inactive” throughout.
As to `OC(Cc1ccccc1)(Cc1ccccc1)c1ccccc1`, the results for the Potency in assay [1], in assay [5] and in assay [6] were over 11.4 µM, over 46 µM and over 9.22 µM, respectively. The activity change, negative = inhibition is -8.82% in assay [2] and -15.2% in assay [3]. The activity, negative = inhibition in assay [4] was 11%. Also, the Potency entry in assay [7] and in assay [8] was “inactive” in each case.
Turning to `C/C(=N/NC(=O)c1ccncc1)c1ccccc1Cl`, the Potency was over 11.4 µM in assay [1], over 46 µM in assay [5] and over 9.22 µM in assay [6]. Further, the activity change, negative = inhibition in [2] was 12.5%; in assay [3], 8.3%. For the same compound, the activity, negative = inhibition in assay [4] was -2.05%. Besides, the Potency result in assay [7] and in [8] was “inactive” in each case.
Consider `Cc1ccc(S(=O)(=O)OC2CCN(C)CC2)cc1`, for which the Potency in [1] was over 11.4 µM; in [5] it was over 46 µM; in assay [6] it was over 9.22 µM. Further, the activity change, negative = inhibition in assay [2] is 0.369%; in assay [3], 2.31%. The activity, negative = inhibition in assay [4] is 3.66%. For the same compound, the Potency result in assay [7] and in assay [8] was “inactive” each time.
With `COc1ncc2nc(C)c(=O)n(C)c2n1`, the Potency was over 11.4 µM in assay [1], over 9.22 µM in assay [5] and over 46 µM in [6]. For the same compound, the activity change, negative = inhibition in assay [2] was -15%; in assay [3] it was -2.54%. In addition, in [4], the activity, negative = inhibition is -2.89%. For the same compound, the Potency result in assay [7] and in assay [8] was “inactive” each time.
With `O=C(O)C(=O)/C=C(\O)c1ccc(Br)cc1`, the values for the Potency in assay [1], in assay [5] and in assay [6] were over 11.4 µM, over 46 µM and over 9.22 µM, respectively. For the same compound, the figures for the activity change, negative = inhibition in [2] and in assay [3] were -0.263% and 12.1%, respectively. Besides, the activity, negative = inhibition in [4] is 11.6%. In addition, the Potency entry in assay [7] and in assay [8] was “inactive” in each case.
`CSc1cccc(NC(=O)OC2CCCCCCCCCCC2)c1`: the Potency in [1] was over 11.4 µM; in assay [9], 5.01 µM (active); in assay [5], over 46 µM; in assay [6], over 9.22 µM. Moreover, the activity change, negative = inhibition in assay [2] is 8.21%. Further, the Potency entry in assay [7], in assay [8] and in assay [10] was “inactive” in each case.
`OC1CC2CC[C@H](C1)N2CCCN1c2ccccc2Sc2ccc(Cl)cc21` (some centres undefined): the Potency is over 11.4 µM in [1], over 46 µM in assay [5], over 9.22 µM in assay [6] and 0.0631 µM (active) in assay [11]. In assay [2], the activity change, negative = inhibition is 18.1%. Further, the Potency entry in assay [9], in assay [7] and in assay [8] was “inactive” throughout.
